Active and inactive are the calls of the source. Rule for the calls: active = hit-call score of the fitted dose curve at least 0.9, where 1 is the maximum; inactive = score below 0.9.
Experiments:
[1] = ATG_CRE_CIS: Attagene CIS-FACTORIAL HepG2 Assay for human cAMP Responsive Element (CRE) binding protein 3 (AID 2282926); settings: HepG2 CRE cis-reporter, Attagene multiplexed mRNA; actives raise or lower the signal
Summary of the method: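 Assay format: transient reporter transfection of HepG2, 24 h treatment, total RNA isolation with DNase I step. Reporter abundance read by fluorescence after PCR and capillary separation; DMSO-normalised gain or loss fitting.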

[2] = target: CCAAT/enhancer-binding protein beta (Homo sapiens) (UniProt P17676); experiment: ATG_C_EBP_CIS: Attagene CIS-FACTORIAL HepG2 Assay for human CCAAT/Enhancer Binding Protein (C/EBP) beta (AID 2282927); settings: HepG2 Attagene cis-factorial transcription factor reporter; actives raise or lower the signal
Sequence of CCAAT/enhancer-binding protein beta (Homo sapiens) (P17676 whole entry, looked up): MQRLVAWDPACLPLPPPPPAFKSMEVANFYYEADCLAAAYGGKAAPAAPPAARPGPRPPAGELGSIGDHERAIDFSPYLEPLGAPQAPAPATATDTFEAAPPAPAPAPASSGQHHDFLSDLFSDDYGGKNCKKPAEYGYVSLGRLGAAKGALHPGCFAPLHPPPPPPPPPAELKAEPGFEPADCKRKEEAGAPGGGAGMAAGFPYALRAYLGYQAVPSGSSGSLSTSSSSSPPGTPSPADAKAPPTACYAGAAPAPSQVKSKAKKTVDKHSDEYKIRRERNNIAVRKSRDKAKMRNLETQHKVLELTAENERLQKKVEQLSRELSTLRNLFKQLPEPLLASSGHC
Summary of the method: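 Changes in reporter mRNA, rather than exogenous chimeric receptor activity, reflect native C/EBP signalling in transfected HepG2 cells dosed for 24 h; transcripts are detected by RT-PCR and capillary electrophoresis.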

[3] = ATG_CMV_CIS: Attagene CIS-FACTORIAL HepG2 Assay for human CMV (Internal Marker) (AID 2282928); settings: HepG2 CMV promoter reporter, transcription factor profiling; actives raise or lower the signal;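 note: endpoint acts as a background internal control marker rather than a target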
Summary of the method: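 Readout: fluorescent reporter cDNA fragments separated by capillary electrophoresis after RT-PCR and HpaI cut. Cells: HepG2 carrying transfected cis-promoter reporter constructs, dosed 24 h. Endpoint serves as background internal-marker control, fit bidirectionally versus DMSO.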

[4] = ATG_DR4_LXR_CIS: Attagene CIS-FACTORIAL HepG2 Assay for human Liver X Receptor (LXR), DR4 submotif (AID 2282929); settings: HepG2 Attagene DR4 cis-reporter, mRNA transcription; actives raise or lower the signal
Summary of the method: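 DR4 cis-reporter in HepG2, 24 h exposure. Detection: RT-PCR, 6-FAM labelling, CE fragment analysis. Endpoint fitted bidirectionally, DMSO = baseline.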

[5] = ATG_AP_1_CIS: Attagene CIS-FACTORIAL HepG2 Assay for human Activator Protein 1 (AP-1) (AID 2282931); settings: HepG2 Attagene cis-factorial AP-1 reporter mRNA; actives raise or lower the signal
Summary of the method: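 Cis-regulated reporter units transiently expressed in HepG2 report endogenous transcription-factor activity. Signal: reporter mRNA at 24 h, via RT-PCR and fluorescent capillary electrophoresis. Endpoint derived by bidirectional fitting, DMSO as negative control.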

[6] = ATG_AP_2_CIS: Attagene CIS-FACTORIAL HepG2 Assay for human Activator Protein 2 (AP-2) (AID 2282932); settings: HepG2 AP-2 cis-reporter, Attagene transcription factor profiling; actives raise or lower the signal
Summary of the method: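 Endogenous transcription factor activity is reported through transfected multiplex reporter constructs in HepG2, after 24 h of compound exposure. Transcripts were quantified by RT-PCR and capillary electrophoresis of fluorescent fragments. Bidirectional fit against DMSO.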

[7] = ATG_BRE_CIS: Attagene CIS-FACTORIAL HepG2 Assay for human Bone Morphogenetic Protein (BMP) Response Element (BRE) (AID 2282933); settings: HepG2 BMP response element reporter, Attagene transcription factor profiling; actives raise or lower the signal
Summary of the method: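 HepG2 cells transiently transfected with CIS reporter units (endogenous TF activity, BMP response element), dosed 24 h. Reporter mRNA quantified by RT-PCR, fluorescent labelling and capillary electrophoresis; bidirectional fit vs DMSO baseline.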

[8] = target: Retinoic acid receptor alpha (Homo sapiens) (UniProt P10276); experiment: ATG_DR5_RAR_CIS: Attagene CIS-FACTORIAL HepG2 Assay for human Retinoic Acid Receptor Alpha (RARE), DR5 submotif (AID 2282934); settings: HepG2 Attagene cis-factorial RARE DR5 reporter, mRNA; actives raise or lower the signal;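 for AC50: reporter responds to endogenous RAR alpha beta and gamma in HepG2 not RARA alone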
Sequence of Retinoic acid receptor alpha (Homo sapiens) (P10276 whole entry, looked up): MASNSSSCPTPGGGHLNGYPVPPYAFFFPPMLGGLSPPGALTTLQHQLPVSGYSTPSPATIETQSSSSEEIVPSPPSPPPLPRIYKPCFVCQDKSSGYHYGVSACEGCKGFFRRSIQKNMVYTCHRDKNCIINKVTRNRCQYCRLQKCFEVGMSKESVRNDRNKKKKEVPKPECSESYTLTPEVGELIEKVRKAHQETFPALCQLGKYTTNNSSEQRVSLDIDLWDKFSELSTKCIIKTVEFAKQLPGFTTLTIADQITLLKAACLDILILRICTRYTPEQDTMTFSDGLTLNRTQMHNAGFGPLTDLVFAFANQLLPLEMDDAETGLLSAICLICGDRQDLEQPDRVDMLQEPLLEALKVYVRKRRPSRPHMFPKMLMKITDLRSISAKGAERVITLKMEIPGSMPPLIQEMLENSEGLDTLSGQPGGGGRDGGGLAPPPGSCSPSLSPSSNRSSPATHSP
Summary of the method: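 HepG2, transient cis-reporter transfection, 24 h exposure. mRNA readout: RT-PCR, FAM label, HpaI cut, capillary electrophoresis. DMSO baseline, gain/loss fitting.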

[9] = target: Aryl hydrocarbon receptor (Homo sapiens) (UniProt P35869); experiment: ATG_Ahr_CIS: Attagene CIS-FACTORIAL HepG2 Assay for human Aryl Hydrocarbon Receptor (Ahr) (AID 2282930); settings: HepG2 AhR cis-factorial reporter transcription; actives raise or lower the signal
Sequence of Aryl hydrocarbon receptor (Homo sapiens) (P35869 whole entry, looked up): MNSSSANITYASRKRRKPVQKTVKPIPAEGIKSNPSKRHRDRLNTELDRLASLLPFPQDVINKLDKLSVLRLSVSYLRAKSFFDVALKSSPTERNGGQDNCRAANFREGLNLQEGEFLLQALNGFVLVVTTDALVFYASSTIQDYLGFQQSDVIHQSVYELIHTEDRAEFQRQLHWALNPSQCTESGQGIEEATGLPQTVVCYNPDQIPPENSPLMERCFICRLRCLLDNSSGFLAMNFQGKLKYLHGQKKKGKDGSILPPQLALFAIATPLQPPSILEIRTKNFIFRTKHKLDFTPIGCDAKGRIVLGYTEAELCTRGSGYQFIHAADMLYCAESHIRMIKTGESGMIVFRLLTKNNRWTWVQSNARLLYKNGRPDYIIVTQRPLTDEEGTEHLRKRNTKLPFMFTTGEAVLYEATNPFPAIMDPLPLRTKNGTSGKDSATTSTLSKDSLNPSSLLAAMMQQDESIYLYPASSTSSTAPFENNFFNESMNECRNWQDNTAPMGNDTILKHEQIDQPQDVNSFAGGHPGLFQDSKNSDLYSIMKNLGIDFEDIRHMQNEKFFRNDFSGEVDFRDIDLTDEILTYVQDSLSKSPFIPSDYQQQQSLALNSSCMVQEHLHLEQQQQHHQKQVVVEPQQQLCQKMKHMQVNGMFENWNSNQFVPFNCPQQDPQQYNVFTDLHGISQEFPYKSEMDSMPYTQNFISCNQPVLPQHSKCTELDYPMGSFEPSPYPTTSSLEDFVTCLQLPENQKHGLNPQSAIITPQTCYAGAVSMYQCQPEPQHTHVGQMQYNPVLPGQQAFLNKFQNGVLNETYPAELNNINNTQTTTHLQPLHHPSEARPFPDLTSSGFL
Summary of the method: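 HepG2, transient MRTU (cis) transfection, 24 h exposure. RNA → cDNA → PCR → 6-FAM primer extension → HpaI 2 h 37 C → CE. Fit: bidirectional, DMSO baseline.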

Measured: AC50

CCCCC/C=C\C=C\C(=O)OCC
inactive: [2] | [5] | [6] | [7]
active: [1] 58.8 µM | [3] 123 µM | [4] 55.1 µM | [8] 28.3 µM

CCNC(=S)NCC
inactive: [1] | [2] | [4] | [9] | [5] | [6]

O=C(O)c1ccccc1O
inactive: [1] | [2] | [3] | [4] | [5] | [6] | [7] | [8]

CCCc1ccc(O)cc1
active: [4] 70.5 µM
inactive: [1] | [2] | [3] | [5] | [6] | [7] | [8]

CCCCCC#CC(=O)OC
inactive: [1] | [2] | [4] | [9] | [5] | [6]

CC1=CC[C@@H]2C[C@H]1C2(C)C
inactive: [1] | [2] | [3] | [4] | [5] | [6] | [7] | [8]

CC(C)C(=O)c1ccccc1
inactive: [1] | [2] | [3] | [4] | [5] | [6] | [7] | [8]

CC(O)CN (configuration not stated)
inactive: [1] | [2] | [3] | [4] | [5] | [6] | [8]

CCCCOCCOC(=O)c1ccccc1C(=O)OCCOCCCC
inactive: [1] | [2] | [3] | [5] | [6] | [7] | [8]
active: [4] 55.8 µM

CCOC(=O)C=Cc1ccccc1
inactive: [1] | [2] | [3] | [4] | [5] | [6] | [7] | [8]

FC(F)(F)c1ccc(Cl)c(Cl)c1
inactive: [1] | [2] | [3] | [4] | [6] | [7]

C=CC(=O)OCC(CO)(COC(=O)C=C)COC(=O)C=C
inactive: [2]
active: [1] 163 µM | [3] 5.31 µM | [4] 18 µM | [5] 100 µM | [6] 27.8 µM | [7] 100 µM

C=C(C)C(=O)OCCOCCOC(=O)C(=C)C
inactive: [1] | [2] | [3] | [4] | [5] | [6] | [7]

NC(=O)c1cccnc1
active: [9] 29 µM
inactive: [1] | [2] | [4] | [5] | [6]

CCCCCCCCCCO[C@@H]1O[C@H](CO)[C@@H](O)[C@H](O)[C@H]1O
inactive: [1] | [2] | [3] | [5] | [6] | [7] | [8]
active: [4] 125 µM

CCCCCc1cccc(=O)o1
inactive: [1] | [2] | [3] | [4] | [5] | [6] | [7] | [8]

CCCCCCCC(=O)N(C)C
inactive: [1] | [2] | [3] | [4] | [5] | [6] | [8]

CCCCCCCCCCCCOCCOS(=O)(=O)O
inactive: [1] | [2] | [4] | [9] | [5] | [6] | [8]

CCC(=O)OC(C)(C)C1CC=C(C)CC1 (configuration not stated)
inactive: [1] | [2] | [4] | [5] | [6] | [7] | [8]

O=C(O)c1ccc(C(=O)O)c(C(=O)O)c1
inactive: [1] | [2] | [4] | [9] | [6] | [7] | [8]

C=C1CC[C@H]2O[C@]2(C)CC[C@@H]2[C@@H]1CC2(C)C
inactive: [1] | [2] | [4] | [9] | [5] | [6]

CC(=O)OC(C)(C)C
inactive: [1] | [3] | [4] | [9] | [5] | [6] | [7]

CCCCCCCCSCc1cc(C)c(O)c(CSCCCCCCCC)c1
inactive: [1] | [2] | [4] | [9] | [5] | [6] | [7]

CC(C)COC(=O)c1ccccc1
inactive: [1] | [2] | [4] | [9] | [5] | [6] | [7] | [8]

CCC(=O)OCC=Cc1ccccc1
inactive: [1] | [2] | [4] | [5] | [6]

CCC(C)C1CCCCC1=O (configuration not stated)
inactive: [1] | [2] | [4] | [9] | [5] | [6] | [7] | [8]

CCCCCCCCCCOC(=O)c1ccccc1C(=O)OCCCCCCCC
inactive: [1] | [3] | [4] | [9] | [5] | [6] | [7]

C=CC(O)CCCCC (configuration not stated)
active: [4] 37.3 µM
inactive: [1] | [2] | [9] | [6]

COc1cc(OC)c2ccc(=O)oc2c1
active: [4] 2.81 µM
inactive: [1] | [3] | [9] | [5] | [6]

COC(=O)C(C)Oc1ccc(Oc2ncc(C(F)(F)F)cc2Cl)cc1 (configuration not stated)
inactive: [1] | [2] | [4] | [5] | [6]
active: [9] 3.09 µM | [7] 149 µM

O=C1CCCCCCCCCCCC(=O)OCCO1
inactive: [1] | [2] | [4] | [9] | [5] | [6] | [7]

CC(=O)c1cccnc1
inactive: [1] | [3] | [4] | [9] | [5] | [6] | [7]

CCC=C(C)C=O
inactive: [1] | [3] | [4] | [9] | [5] | [6] | [7]

CC/C=C\CCOC(=O)C(C)C
inactive: [1] | [2] | [4] | [5] | [6] | [7] | [8]

S=c1[nH][nH]c(=S)s1
inactive: [1] | [2] | [4] | [9] | [5] | [6] | [7]

CC1=CCC(C(C)(C)O)CC1 (configuration not stated)
inactive: [1] | [2] | [4] | [9] | [5] | [6] | [7]

COc1ccc(OC)cc1
inactive: [1] | [2] | [4] | [6] | [7]

CCCCCCCCCCCCCCCCCC(=O)OCCCCCCCCCCCCCC(C)C
inactive: [1] | [3] | [4] | [9] | [5] | [6] | [7]

NNC(=O)OCc1ccccc1
inactive: [1] | [2] | [4] | [9] | [5] | [6] | [7] | [8]

CC(C)(C)c1cc(CCC(=O)OCCSCCOC(=O)CCc2cc(C(C)(C)C)c(O)c(C(C)(C)C)c2)cc(C(C)(C)C)c1O
inactive: [1] | [2] | [4] | [9] | [5] | [6] | [7]

CCCCCCCCCCCCS
inactive: [1] | [9] | [6] | [7]
active: [2] 24.2 µM | [4] 33.4 µM | [5] 48.8 µM | [8] 9.11 µM

CCCCN(CCO)CCO
inactive: [1] | [2] | [4] | [9] | [5] | [6] | [7]

CCC(C)(CCCC(C)C)OC(C)=O (configuration not stated)
inactive: [1] | [3] | [4] | [5] | [6] | [7]
active: [9] 71.4 µM

CCc1cccc(O)c1
inactive: [1] | [2] | [4] | [9] | [6] | [7]

CC(C)N(c1ccccc1)C(C)C
inactive: [1] | [2] | [4] | [9] | [5] | [6] | [7]

CC(C)(C)c1ccc(S)cc1
inactive: [1] | [3] | [4] | [9] | [5] | [6] | [7]

CCCCCC(=O)O[C@]1(C(C)=O)CC[C@H]2[C@@H]3CCC4=CC(=O)CC[C@]4(C)[C@H]3CC[C@@]21C
inactive: [4] | [9] | [6]
active: [1] 6.58 µM | [2] 8.6 µM | [5] 36.5 µM | [7] 7.66 µM

COc1ccc(N)c(C)c1
inactive: [1] | [2] | [4] | [9] | [6]
active: [7] 151 µM

CCCCCCOC(C)=O
inactive: [1] | [2] | [4] | [9] | [5] | [6] | [7]

CC(C)=CCCC(C)=CC(=O)O
inactive: [1] | [2] | [4] | [5] | [6] | [7]

CC(O)COCC(C)O (configuration not stated)
inactive: [1] | [2] | [4] | [9] | [5] | [6] | [7]

CCCCN(CCCC)CCCCCCN(CCCC)CCCC
inactive: [1] | [2] | [4] | [9] | [5] | [6] | [7] | [8]

CCCC1CCOC(C)S1 (configuration not stated)
inactive: [1] | [3] | [4] | [9] | [5] | [6] | [7]

CC/C=C\CCOC(C)OCC (configuration not stated)
inactive: [1] | [3] | [4] | [9] | [5] | [6] | [7]

CCC(C)COC(=O)CC(C)C (configuration not stated)
inactive: [1] | [3] | [4] | [9] | [5] | [6] | [7] | [8]

OCCCO
inactive: [1] | [3] | [4] | [9] | [5] | [6] | [7] | [8]

CC1(C)CC(N)CC(C)(CN)C1 (configuration not stated)
inactive: [1] | [3] | [4] | [5] | [6] | [7] | [8]

CCCCCCCOC(C)=O
inactive: [1] | [4] | [9] | [5] | [6] | [7] | [8]
